Source: PubChem BioAssay AID2314 (National Center for Advancing Translational Sciences (NCATS), 2010)
“And” between values parts separate entries of the source, which are not always exact repeats. Identical values can stand only once. In all, about 300,000 compounds went through this assay and about 37,000 (12%) were called active. Cut-off read from the data, not from the text of the source: active = max response mostly above about 13% (no sharp cut-off); inactive = mostly below about 14%. For the sample, actives were picked, then their nearest neighbours and some compounds at random.

Test: Cycloheximide Counterscreen for Small Molecule Inhibitors of Shiga Toxin; note: read at 38.3 µM for the half of the compounds with a filed dose; 0% is about no effect
Settings: cell reporter, cycloheximide protein synthesis inhibition counterscreen; hits give high values

Structure (SMILES) | max response
COc1ccc(Cl)cc1C(=O)NCc1cn(C)nc1C | -4.09% (inactive)
Cc1ccc(NC(=O)CNCc2ccccn2)cc1S(=O)(=O)N(C)C | 19.5% (inactive)
COc1ccc(CCNC(=S)N2CCN(S(=O)(=O)c3ccc(Cl)cc3)CC2)cc1 | -4.46% (inactive)
CCOC(=O)C1CCN(C(=O)C2CCCN(S(=O)(=O)c3ccc(OC)c(Cl)c3)C2)CC1 (stereo not drawn) | -4.35% (inactive)
COc1cccc(NC(=O)N2CCCC2C(=O)NC2CCCCC2)c1 (stereo not drawn) | -2.55% (inactive)
NC(=O)c1ccccc1N=Cc1ccc2ccccc2c1 | 38.3% (active)
COc1ccc(-n2nc3c(N4CCC(C(=O)NCc5ccccc5)CC4)nnc(C)c3c2C)cc1 | -13.3% (inactive)
O=C(Nc1ccc(S(=O)(=O)Nc2ccccn2)cc1)c1ccccc1 | -3.7% (inactive)
Cc1cccc(C)c1OCCN1CCOCC1 | 0.405% (inactive)
Cc1c(CC(=O)NCCCCCC(=O)O)c(=O)oc2cc3occ(-c4ccccc4)c3cc12 | -1.63% (inactive)
CCOC(=O)c1ccc(-c2ccc(C(=O)Nc3cccnc3)o2)cc1 | 32.1% (active)
COc1ccc(C2CC(c3cccs3)=Nc3ccccc3S2)cc1OC (stereo not drawn) | 30.8% (active)
CC1=C(C(=O)OC2CCCCC2)C(c2ccccc2F)NC(=O)N1 (stereo not drawn) | 13.8% (inactive)
CCN(CC)c1ccc(/C=N/NC(=O)CNC(=O)c2cccnc2)cc1 | -5.38% (inactive)
COc1ccc(NC(=O)CC2COc3ccccc3O2)c(OC)c1 (stereo not drawn) | 24.3% (active)
COc1ccccc1C(=O)Oc1ccc(N2C(=O)CCC2=O)cc1 | -4.08% (inactive)
O=C(COC(=O)CCC(=O)c1cccs1)NCc1ccco1 | 1.52% (inactive)
CCN(C(=O)c1ccc(Br)cc1)c1ccccc1 | -3.18% (inactive)
C=CCn1c(=O)c(C(=O)Nc2ncccc2O)c(O)c2ccccc21 | 0.679% (inactive)
CC1CCN(c2c(NCc3ccc(C(=O)NCc4ccccc4)cc3)c(=O)c2=O)CC1 | 3.3% (inactive)
CCOc1ccc(Br)cc1CSC(=N)N | -0.921% (inactive)
C/C(CC1CC(C)(C)OC1=O)=N/Nc1nc(-c2ccccc2)cs1 (stereo not drawn) | 24.7% (active)
CCCCN(C)CCNC(=O)C1CCCN(S(=O)(=O)c2cccc3nsnc23)C1 (stereo not drawn) | -7.69% (inactive)
COc1ccc(Cl)cc1NC(=O)Cn1nc(-c2ccc(C)cc2)n(C)c1=S | 0.595% (inactive)

Structure (SMILES) | max response
O=C(Nc1nnc(CCOCCOCCc2nnc(NC(=O)c3ccco3)s2)s1)c1ccco1 | -1.29% (inactive)
CC(=O)Nc1ccc(NC(=O)CSc2nnnn2-c2ccccc2F)cc1 | 9.54% (inactive)
COC(=O)c1ccc(CSc2nnc(N)s2)o1 | 12.5% (active)
Cc1ccc(C(=O)O/N=C(\N)c2ccccn2)cc1Cl | 13.6% (inactive)
COc1cc(C(=O)NCc2cc3cc(Cl)ccc3n2C)cc(OC)c1OC | 9.33% (inactive)
COc1cccc(S(=O)(=O)NCc2ccc(C(=O)NCc3ccccn3)cc2)c1 | 1.45% (inactive)
COc1ccc(-c2cc(=O)oc3cc(OC(C)C(=O)NCC4CCC(C(=O)O)CC4)ccc23)cc1 (stereo not drawn) | -2.31% (inactive)
COc1ccc(C)cc1NC(=O)c1ccc(-c2ccc(C(C)=O)cc2)o1 | 16% (inactive)
CCOC(=O)Cn1c(=O)sc2cccc(Cl)c21 | -1.55% (inactive)
CC(C)[C@H](NC(=O)N1CC(=O)Nc2ccccc21)C(=O)N[C@@H](Cc1c[nH]c2ccccc12)C(=O)O | -2.21% (inactive)
CCOc1ccc(S(=O)(=O)N2CCC(C(=O)NCc3ccccn3)CC2)cc1Cl | -1.51% (inactive)
COc1ccccc1/C=C/C=N/NC(=O)CN1CCN(Cc2ccccc2)CC1 | -1.49% (inactive)
COc1ccccc1NC(=O)/C=C/C(=O)O | -1.17% (inactive)
O=C(C1CC(=O)N(c2ccc(Br)cc2)C1)N1CCCC1 (stereo not drawn) | 4.73% (inactive)
CCOc1ccc(Nc2nc(Cc3nnc(SCC(=O)c4ccc(C)cc4)o3)cs2)cc1 | -3.13% (inactive)
O=c1[nH]c(=S)[nH]c2[nH]c(=S)[nH]c12 | -3.22% (inactive)
NC(=O)COc1ccc(NC(=O)c2ccccc2-c2ccccc2)cc1 | -2.28% (inactive)
Cc1cc(C)nc(Nc2n[nH]c(-c3ccccc3N)n2)n1 | 52% (active)
C/C(N)=C(/C#N)C(=O)COC(=O)C1=NN(c2ccccc2)C(=O)CC1 | -5.97% (inactive)
N#Cc1c2c(c(N3CCN(CCO)CC3)n3c1nc1ccccc13)CCCC2 | -2.13% (inactive)
CC1C/C(=N/NC(=O)c2cccs2)CC(C)(C)C1 (stereo not drawn) | 32.2% (active)
COc1ccc(-c2[nH]ncc2CN(Cc2nccn2C)C(C)C)cc1F | 0.417% (inactive)
O=C(NC(=S)Nc1ccc2oc(=O)ccc2c1)c1ccc(-c2cccc(Cl)c2Cl)o1 | 6.87% (inactive)
Oc1ccc(Cl)cc1C1C=C(c2ccc3c(c2)OCO3)NC(c2c(F)cccc2Cl)N1 (stereo not drawn) | 59.8% (active)

Structure (SMILES) | max response
COC(=O)c1ccc(C2C3=C(Nc4nnnn42)c2ccccc2OC3)cc1 (stereo not drawn) | 17.4% (active)
OC(c1ccc(Cl)cc1)C(CN1CCOCC1)c1ccccc1 (stereo not drawn) | -2.76% (inactive)
O=C(/C=C/c1ccc(N2CCOCC2)cc1)c1ccccc1 | 46.4% (active)
Cc1cc(C)nc(NNC2=CC(=O)CC(C)(C)C2)n1 | 2.37% (inactive)
CCCCc1ccc(NC(=S)NCCCN2CCOCC2)cc1 | 12% (inactive)
COc1ccc(C23NCCN2C(=O)c2ccccc23)cc1 (stereo not drawn) | -7.41% (inactive)
COc1ccc(-n2cc(CNC3CCOCC3)c(-c3cccc(F)c3)n2)cc1 | 1.41% (inactive)
COc1ccccc1-n1c(C)nc2cc(C(=O)NCc3ccc4c(c3)OCO4)ccc21 | 5.54% (inactive)
COc1ccccc1Nc1ncnc2c1oc1ccccc12 | 22.8% (active)
COc1ccc(NC(=O)c2ccccc2[N+](=O)[O-])cc1OC | 3.51% (inactive)
CCCNC(=O)OC[C@H]1O[C@H](CCO/N=C/[C@@H](NS(=O)(=O)c2ccc(C)cc2)[C@H](C)/C=C/CC(=O)OC)C=C[C@@H]1Oc1ccc(OC)cc1 | -2.36% (inactive)
Cc1cc(Nc2ccc(N3CCOCC3)cc2)c2cccc(C)c2n1 | -1.97% (inactive)
CCCCCOc1ccc(CSC2=NCCN2)cc1[N+](=O)[O-] | 16.2% (active)
Cc1c(Cl)cccc1NC(=O)NCc1ccc(C)n1C | -4% (inactive)
CC(=O)Nc1ccc(/C=N/NC(=O)c2cccs2)cc1 | 58.5% (active)
Clc1cc(NC2CCCCC2)ncn1 | 3.36% (inactive)
OCCC(O)CO (stereo not drawn) | -4.13% (inactive) and -5.85% (inactive) and -2.71% (inactive)
CCCCn1nc(C(=O)Nc2ccc(S(=O)(=O)Nc3ncccn3)cc2)c2ccccc2c1=O | -8.36% (inactive)
CCCc1c(C)nc2c(Br)cccc2c1Cl | -2.12% (inactive)
Cn1c(=O)c2c(nc(NCCNC(=O)c3ccco3)n2Cc2ccccc2F)n(C)c1=O | -1.04% (inactive)
Cc1cccc(N2CCN(c3ccc(C(N)=O)cc3[N+](=O)[O-])CC2)c1C | -1.03% (inactive)
COc1ccnc2c1c(=O)n(Cc1cccc(F)c1)c(=O)n2C | 6.46% (inactive)
COC(=O)c1ccccc1NC(=O)CSc1n[nH]c(-c2ccncc2)n1 | -2.03% (inactive)
O=C(COC(=O)c1ccncc1)c1ccccc1 | 18.7% (active)

Structure (SMILES) | max response
N=c1c2c(-c3ccccc3)c(-c3ccccc3)n(Cc3ccccc3)c2ncn1CCCO | -6.29% (inactive)
O=C(c1ccc2nc(N3CCOCC3)sc2c1)N1CCN(c2ccc(Cl)cc2)CC1 | 1.7% (inactive)
Cn1c(NC(=O)c2ccccc2)nc2ccccc21 | 25.8% (active)
CCOC(=O)c1ccc(NC(=O)CCn2c(=O)oc3ccccc32)cc1 | 9.25% (inactive)
CC(C)COP(=O)(c1ccc(N(C)C)cc1)C(Nc1ccccc1)c1cccnc1 (stereo not drawn) | -7.16% (inactive)
CC1(C)Cc2ccccc2-c2[nH]c(=S)[nH]c(=O)c21 | -1.88% (inactive)
COc1ccc(-c2c3c(=O)n(C)c(=O)n(C)c3cn2NC(C)=O)cc1 | -6.45% (inactive)
CC1CC(C)CN(C(=O)C2CC(=O)N(c3ccc(F)cc3)C2)C1 (stereo not drawn) | -5.15% (inactive)
COc1ccccc1N1CC(O)=C(c2nc3ccccc3s2)C1=N | 18.7% (active)
COc1ccc(-c2csc(Cc3nc(O)cs3)n2)cc1 | 37.4% (active)
COc1ccc(N(CC(=O)NCC2CCCO2)C(=O)CCC(=O)Nc2nccs2)c(OC)c1 (stereo not drawn) | -4% (inactive)
Cc1ccccc1CSc1nnc(CCCCCNC(=O)OC(C)(C)C)o1 | -1.71% (inactive)
CN(C)CCN(Cc1ccccc1)S(=O)(=O)c1csc(C(N)=O)c1 | -8.34% (inactive)
COc1ccc(S(=O)(=O)N2CCN(c3ncnc4c(-c5ccccc5)nsc34)CC2)cc1 | -2.92% (inactive)
O=c1c(-c2ccccc2Cl)c[nH]n1-c1ccccc1 | 8.14% (inactive)
COCCOC1CCN(C(=O)c2ccc(OC)c(OC3CCN(C(C)C)CC3)c2)CC1 | -2.04% (inactive)
N#Cc1cc([N+](=O)[O-])ccc1Oc1cccc(/C=N/NC(=O)c2ccc(Cl)cc2)c1 | -2.97% (inactive)
COc1cc(OC)cc(C(=O)Nc2nnc(SCC(=O)NCC3CCCO3)s2)c1 (stereo not drawn) | 5.61% (inactive)
COc1ccc(CC(=O)N2N=C(C)CC2(O)C(F)(F)F)cc1 (stereo not drawn) | 15.5% (inactive)
COc1ccc(NC(=O)CNC(=O)Cc2ccccc2)cc1OC | -3.3% (inactive)
CC(=O)Oc1ccc(C(=O)Nc2nccs2)cc1 | 11.1% (inactive)
